Compounds with a hit are over-represented: about 0.64% of the library has one in this group of screens.
SKBR3 24h inh: SK-BR-3 proliferation inhibitors, primary screen, cell-based, human, 24 h; SK-BR-3 viability, CellTiter-Glo ATP luminescence; hits give low values; 41,000 compounds, 0.47% hits; viability, % at 10 µM; AID 847, 2007;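 active = viability at or below the median of all test compounds minus 3 SD, in both replicates if run twice, cut at about 45% in these data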;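 note: 100% = median untreated cell wells and 0% = median positive control drug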
Htt clearance: clearance of mutant huntingtin inclusions, primary screen, imaging, HeLa Exon1htt(103Q)mCFP, confocal imaging | aggregate imaging; zero = plate's median compound well | inhibition, % at 1.5 µM | AID 853, 2007 | 47,000 compounds, 0.42% hits;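 active = inhibition of aggregate fluorescence above about 70%, also judged a hit by eye on the cell image, limit read from the data, passing the limit was not always enough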;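 note: cells exposed to compound for three days before fixation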
WNV protease inh: inhibitors of WNV NS2B-NS3 protease, primary screen, biochemical, fluorogenic substrate. AID 577, 2007. fluorogenic substrate Ex360/Em465; hits give low values. 65,000 compounds, 0.18% hits. z-score (test concentration not listed). Genome polyprotein (West Nile virus), P06935; in the data active = z-score below about -3
Target sequence (P06935 1371-1501 limits assumed): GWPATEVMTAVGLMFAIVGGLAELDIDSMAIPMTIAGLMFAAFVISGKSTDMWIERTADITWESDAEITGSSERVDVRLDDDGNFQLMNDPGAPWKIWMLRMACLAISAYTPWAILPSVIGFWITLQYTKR
Target sequence (P06935 1502-1679 limits assumed): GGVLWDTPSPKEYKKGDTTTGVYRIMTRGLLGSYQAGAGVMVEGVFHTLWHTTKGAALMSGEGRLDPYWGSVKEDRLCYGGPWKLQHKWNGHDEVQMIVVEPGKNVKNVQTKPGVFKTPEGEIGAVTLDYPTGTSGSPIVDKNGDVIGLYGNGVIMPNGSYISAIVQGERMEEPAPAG
Starred values were filed as active, the others as inactive.

Screening CC(C)(C)c1cc(C(=O)NCc2ccccc2)ccn1 returned Htt clearance 7 and WNV protease inh -0.27.
For O=C(NCC1CCCO1)c1nnc(Cc2ccc(F)cc2)o1 (centres undefined) the results were WNV protease inh 0.35.
For Cc1ccc2c(c1)c(CC(=O)Nc1ccc(C)c(F)c1)c(C(=O)O)n2C the results were Htt clearance 0.
Screening Cc1ccc(C)c(NC2=NS(=O)(=O)c3ccccc32)c1 returned SKBR3 24h inh 106 and WNV protease inh -0.53.
Screening CCOC(=O)c1c(NC(=O)CSc2nc3cccnc3n2C)sc(C(C)=O)c1C returned WNV protease inh -0.69.
`Cc1cccn2c(=O)c(C=NCc3ccco3)c(Nc3ccc(Cl)cc3)nc12` gave WNV protease inh -3.3*.
`CCOC(=O)COn1c(=O)c(-c2ccc(OC)c(OC)c2)[n+]([O-])c2ccccc21` gave SKBR3 24h inh 107, Htt clearance 74* and WNV protease inh -1.4.
CC(C)(C)C(=O)N=C1SC2CS(=O)(=O)CC2N1c1ccc2c(c1)OCO2 (centres undefined) was read as SKBR3 24h inh 95 and WNV protease inh -0.04.
Nc1cc(OC(=O)c2ccco2)nn1S(=O)(=O)c1ccc(F)cc1 was read as WNV protease inh -11*.
`CCN(CC)CCCN1C(=O)C(=O)/C(=C(/O)c2ccccc2)C1c1ccccn1` (centres undefined) gave SKBR3 24h inh 88 and WNV protease inh 0.48.
For COc1cccc(CNC(=O)c2ccccc2N)c1 the results were SKBR3 24h inh 76, Htt clearance 82* and WNV protease inh 0.5.
CCCCCCOC(=O)C(C#N)c1nc2ccccc2nc1N1CCN(C)CC1 (centres undefined) was read as SKBR3 24h inh 4.9* and WNV protease inh -0.62.
For CN(C)CC(C(=O)c1ccccc1)c1ccccc1 (centres undefined) the results were SKBR3 24h inh 6.4* and WNV protease inh -0.21.
Screening O=C(CCNc1ccc(F)cc1)c1ccco1 returned SKBR3 24h inh 80, Htt clearance 30 and WNV protease inh -0.55.
Screening COc1ccc(-c2cc3nc(C)c(CCC(=O)N4CCCCC4)c(C)n3n2)c(OC)c1 returned SKBR3 24h inh 72 and WNV protease inh -1.7.
Screening Cc1cc(C)nc(N2CCCC(C(=O)NCCc3ccc(F)cc3)C2)n1 (centres undefined) returned SKBR3 24h inh 102 and WNV protease inh -0.12.
Screening Cc1cccc(OCC(=O)Nc2cc(C)ccc2O)c1 returned SKBR3 24h inh 94, Htt clearance 85* and WNV protease inh 0.52.
`CN(C(=O)Cc1ccccc1)n1cnnc1` gave Htt clearance 54.
Screening CCOc1ccc(Nc2nc(C)cc(C)c2C#N)cc1 returned SKBR3 24h inh 97, Htt clearance 77* and WNV protease inh -1.3.
Screening O=C(NCc1ccc(F)cc1)C1CC(=O)N(CCc2ccccc2)C1 (centres undefined) returned SKBR3 24h inh 98, Htt clearance 48 and WNV protease inh -1.1.
Screening CC(C)CC(c1nnnn1Cc1ccccc1)N1CCC(C(N)=O)CC1 (centres undefined) returned Htt clearance -27.
Screening CC(C)[C@H](NC(=O)[C@@H]1CSCN1C(=O)OC(C)(C)C)C(=O)NCC1CCC(C(=O)O)CC1 (some centres undefined) returned SKBR3 24h inh 94, Htt clearance 76* and WNV protease inh 0.45.
For CCOC(=O)c1c(NC(=O)c2csc(C)c2)sc(C(C)=O)c1C the results were SKBR3 24h inh 89, Htt clearance 78* and WNV protease inh -0.57.
Screening Nc1nnnn1CC(=O)OCc1cccc(Br)c1 returned SKBR3 24h inh 95 and WNV protease inh -1.7.
Screening CCOC(=O)N1CCC(c2cc(=O)n3[nH]c(C)c(-c4ccc(F)cc4)c3n2)CC1 returned Htt clearance 82* and WNV protease inh 1.4.
COC(=O)c1ccc(Cn2cc(Cl)cn2)cc1 was read as SKBR3 24h inh 97, Htt clearance 0 and WNV protease inh -0.86.
For CC(=O)Nc1nc2ccccc2n1Cc1ccccc1C the results were SKBR3 24h inh 83, Htt clearance -3 and WNV protease inh -0.54.
COc1ccc(NC(=O)C(F)(OC)C(F)(F)F)c(OC)c1 (centres undefined) was read as SKBR3 24h inh 41*, Htt clearance 44 and WNV protease inh 0.34.
For Cc1nc(NC(=O)CSc2ccccc2N)sc1C the results were SKBR3 24h inh 75 and WNV protease inh 0.54.
For CCOC(=O)CS(=O)(=O)c1nc(-c2ccccc2)cc(C(F)(F)F)n1 the results were SKBR3 24h inh inconclusive, Htt clearance -18 and WNV protease inh -0.33.
CC(NC(=O)OC1CCCCC1)N1C(=O)C2C3C=CC(C3)C2C1=O (centres undefined) was read as SKBR3 24h inh 66, Htt clearance 10 and WNV protease inh 2.1.
For Cc1cc(C(=O)NCc2ccccc2Br)no1 the results were SKBR3 24h inh 87, Htt clearance -33 and WNV protease inh -0.5.
